Laboratory results published in PubChem BioAssay (Tox21).
Several values for one entry are separate records, joined by “and”; a condition that tells them apart may be missing. Equal values may be shown once. Inconclusive results are not listed. Where a call stands in place of a potency, no number is given. Where a structure was tested more than once in an assay, its records may differ in their call. Activity calls are given as the source filed them. Unless noted, calls come from the whole dose curve.

experiment: qHTS assay for small molecules that induce genotoxicity in human embryonic kidney cells expressing luciferase-tagged ATAD5 (AID 651632; active = well fitted activation curve with a large enough effect in the repeat runs; note: nearly all actives have a fitted effect of over 15% in size); conditions: HEK293T ATAD5-luciferase induction, 16 h; series mostly up to 83.3 µM
Outline: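 HEK293T cells carrying a luciferase reporter tagged to ATAD5 were exposed to compound or DMSO vehicle for 16 hr at 37C, 5% CO2. Amplite was added, and after 30 min at room temperature luciferase activity was read as a marker of ATAD5 induction.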
Potency is the fitted concentration of half-maximal effect.

Compound | Potency
COc1nn(C(=O)NS(=O)(=O)c2ccccc2OC(F)(F)F)c(=O)n1C | inactive
COC(C)(C)CCC[C@H](C)C/C=C/C(C)=C/C(=O)OC(C)C | inactive
O=C1NCN(c2ccccc2)C12CCN(CCCOc1ccc(F)cc1)CC2 | inactive
CCC(Cl)CCl (configuration not stated) | inactive
CCCC(=O)Cl | inactive
O=[Se]=O | inactive
O=C(C(Cl)(Cl)Cl)C(Cl)(Cl)Cl | inactive
CN(N=O)c1ccc([N+](=O)[O-])cc1 | inactive
CC(=O)NC1CCSC1=O (configuration not stated) | inactive
ClP(Cl)(Cl)(Cl)Cl | inactive
O=Cc1ccc2c(c1)OCO2 | inactive
O=S(=O)(O)C(F)(F)C(F)(F)C(F)(F)C(F)(F)F | inactive
CCn1cc[n+](C)c1 | inactive
Oc1ccc(Cl)c(Cl)c1Cl | inactive
O=[N+]([O-])c1ccc(F)c([N+](=O)[O-])c1 | inactive
CNP(=O)(OC)Oc1ccc(C(C)(C)C)cc1Cl (configuration not stated) | inactive
O=C(CBr)c1ccccc1 | inactive

Compound | Potency
C=COC(C)=O | inactive
CC1C(=O)C[C@]2(C(C)C)C[C@H]12 (some centres not stated) | inactive
COc1nn(CSP(=S)(OC)OC)c(=O)s1 | inactive
CCc1ccc(C(=O)NN(C(=O)c2cc(C)cc(C)c2)C(C)(C)C)cc1 | inactive
CCOP(O)OCC | inactive
CCCCCCCCCCOC(=O)c1ccccc1C(=O)OCCCCCCCCCC | inactive
CCCC(Cn1cncn1)c1ccc(Cl)cc1Cl (configuration not stated) | inactive
CCOC(=O)COc1cc(-c2nn(C)c(OC(F)F)c2Cl)c(F)cc1Cl | inactive
O=C(Nc1ccccc1)Nc1cnns1 | inactive
CC(=O)[C@H]1CC[C@H]2[C@@H]3CC[C@H]4C[C@](C)(O)CC[C@]4(C)[C@H]3CC[C@]12C | inactive
CCOP(=S)(OCC)SCSCC | inactive
O=C(CCl)c1ccc(Cl)cc1Cl | 18.8 µM (active) and 43.3 µM (active)
O=C(OC1CCCCC1)c1ccccc1C(=O)OC1CCCCC1 | inactive
NCC(CC(=O)O)c1ccc(Cl)cc1 (configuration not stated) | inactive
CN1[C@@H]2CC[C@H]1CC(OC(=O)c1cc(Cl)cc(Cl)c1)C2 (some centres not stated) | inactive
Clc1cc(Cl)c(Cl)c(Cl)c1 | inactive
ClCCCCBr | inactive

experiment: qHTS assay for small molecule agonists of the p53 signaling pathway - cell viability (AID 651633); conditions: p53RE-bla HCT-116 viability, ATP luminescence, 16 h; series mostly up to 83.3 µM; note: nearly all actives have a fitted effect of over 30% in size
Outline: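 Viability counter-read: CellTiter-Glo luminescence (30 min, room temperature) in the same p53RE-bla plates. These plates had been exposed to compounds for 16 h at 37 C.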

Compound | Potency
COc1nn(C(=O)NS(=O)(=O)c2ccccc2OC(F)(F)F)c(=O)n1C | inactive
COC(C)(C)CCC[C@H](C)C/C=C/C(C)=C/C(=O)OC(C)C | 61.1 µM (active)
O=C1NCN(c2ccccc2)C12CCN(CCCOc1ccc(F)cc1)CC2 | inactive
CCC(Cl)CCl (configuration not stated) | inactive
CCCC(=O)Cl | inactive
O=[Se]=O | inactive
O=C(C(Cl)(Cl)Cl)C(Cl)(Cl)Cl | inactive
CN(N=O)c1ccc([N+](=O)[O-])cc1 | inactive
CC(=O)NC1CCSC1=O (configuration not stated) | inactive
ClP(Cl)(Cl)(Cl)Cl | inactive
O=Cc1ccc2c(c1)OCO2 | inactive
O=S(=O)(O)C(F)(F)C(F)(F)C(F)(F)C(F)(F)F | inactive
CCn1cc[n+](C)c1 | inactive
Oc1ccc(Cl)c(Cl)c1Cl | inactive
O=[N+]([O-])c1ccc(F)c([N+](=O)[O-])c1 | inactive
CNP(=O)(OC)Oc1ccc(C(C)(C)C)cc1Cl (configuration not stated) | inactive
O=C(CBr)c1ccccc1 | inactive

Compound | Potency
C=COC(C)=O | inactive
CC1C(=O)C[C@]2(C(C)C)C[C@H]12 (some centres not stated) | inactive
COc1nn(CSP(=S)(OC)OC)c(=O)s1 | inactive
CCc1ccc(C(=O)NN(C(=O)c2cc(C)cc(C)c2)C(C)(C)C)cc1 | inactive
CCOP(O)OCC | inactive
CCCCCCCCCCOC(=O)c1ccccc1C(=O)OCCCCCCCCCC | inactive
CCCC(Cn1cncn1)c1ccc(Cl)cc1Cl (configuration not stated) | inactive
CCOC(=O)COc1cc(-c2nn(C)c(OC(F)F)c2Cl)c(F)cc1Cl | inactive
O=C(Nc1ccccc1)Nc1cnns1 | inactive
CC(=O)[C@H]1CC[C@H]2[C@@H]3CC[C@H]4C[C@](C)(O)CC[C@]4(C)[C@H]3CC[C@]12C | inactive
CCOP(=S)(OCC)SCSCC | inactive
O=C(CCl)c1ccc(Cl)cc1Cl | 5.96 µM (active) and 9.69 µM (active) and inactive
O=C(OC1CCCCC1)c1ccccc1C(=O)OC1CCCCC1 | inactive
NCC(CC(=O)O)c1ccc(Cl)cc1 (configuration not stated) | inactive
CN1[C@@H]2CC[C@H]1CC(OC(=O)c1cc(Cl)cc(Cl)c1)C2 (some centres not stated) | inactive
Clc1cc(Cl)c(Cl)c(Cl)c1 | inactive
ClCCCCBr | inactive

experiment: qHTS assay for small molecules that induce genotoxicity in human embryonic kidney cells expressing luciferase-tagged ATAD5 - cell viability (AID 651634); conditions: HEK293T ATAD5-luc cells viability, CellTiter-Fluor, 15.5 h; series mostly up to 83.3 µM; note: nearly all actives have a fitted effect of over 25% in size
Outline: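 HEK293T cells expressing luciferase-tagged ATAD5 were exposed to compound or DMSO for 15.5 hr at 37C, 5% CO2. Viability was then read as live-cell protease activity by CellTiter-Fluor fluorescence after 30 min at 37C.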

Compound | Potency
COc1nn(C(=O)NS(=O)(=O)c2ccccc2OC(F)(F)F)c(=O)n1C | inactive
COC(C)(C)CCC[C@H](C)C/C=C/C(C)=C/C(=O)OC(C)C | inactive
O=C1NCN(c2ccccc2)C12CCN(CCCOc1ccc(F)cc1)CC2 | inactive
CCC(Cl)CCl (configuration not stated) | inactive
CCCC(=O)Cl | inactive
O=[Se]=O | 764 nM (active)
O=C(C(Cl)(Cl)Cl)C(Cl)(Cl)Cl | inactive
CN(N=O)c1ccc([N+](=O)[O-])cc1 | inactive
CC(=O)NC1CCSC1=O (configuration not stated) | inactive
ClP(Cl)(Cl)(Cl)Cl | inactive
O=Cc1ccc2c(c1)OCO2 | inactive
O=S(=O)(O)C(F)(F)C(F)(F)C(F)(F)C(F)(F)F | inactive
CCn1cc[n+](C)c1 | inactive
Oc1ccc(Cl)c(Cl)c1Cl | inactive
O=[N+]([O-])c1ccc(F)c([N+](=O)[O-])c1 | 10.6 µM (active) and 27.6 µM (active)
CNP(=O)(OC)Oc1ccc(C(C)(C)C)cc1Cl (configuration not stated) | inactive
O=C(CBr)c1ccccc1 | inactive

Compound | Potency
C=COC(C)=O | inactive
CC1C(=O)C[C@]2(C(C)C)C[C@H]12 (some centres not stated) | inactive
COc1nn(CSP(=S)(OC)OC)c(=O)s1 | inactive
CCc1ccc(C(=O)NN(C(=O)c2cc(C)cc(C)c2)C(C)(C)C)cc1 | 486 nM (active)
CCOP(O)OCC | inactive
CCCCCCCCCCOC(=O)c1ccccc1C(=O)OCCCCCCCCCC | inactive
CCCC(Cn1cncn1)c1ccc(Cl)cc1Cl (configuration not stated) | inactive
CCOC(=O)COc1cc(-c2nn(C)c(OC(F)F)c2Cl)c(F)cc1Cl | inactive
O=C(Nc1ccccc1)Nc1cnns1 | inactive
CC(=O)[C@H]1CC[C@H]2[C@@H]3CC[C@H]4C[C@](C)(O)CC[C@]4(C)[C@H]3CC[C@]12C | inactive
CCOP(=S)(OCC)SCSCC | inactive
O=C(CCl)c1ccc(Cl)cc1Cl | inactive
O=C(OC1CCCCC1)c1ccccc1C(=O)OC1CCCCC1 | inactive
NCC(CC(=O)O)c1ccc(Cl)cc1 (configuration not stated) | inactive
CN1[C@@H]2CC[C@H]1CC(OC(=O)c1cc(Cl)cc(Cl)c1)C2 (some centres not stated) | inactive
Clc1cc(Cl)c(Cl)c(Cl)c1 | inactive
ClCCCCBr | inactive
